Test [1] relates to Zika virus NS2B-NS3 protease (unlinked complex). Briefly: Primary screen GU Rhodamine qHTS for Zika virus inhibitors: Unlinked NS2B-NS3 protease assay (AID 1347159). Note: nearly all actives have a fitted effect of over 60% in size. Particulars: Recombinant ZIKV NS2B-NS3 protease, Rhodamine110 substrate fluorescence; series mostly up to 107 µM. Summed up: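 Unlinked NS2B/NS3, 25 nM; Rhod110 peptide, 1.5 microM; compounds, up to 114 microM. Reaction run 15 min at RT in 10 mM Tris-HCl pH 8.0, 0.01% Tween 20; kinetic fluorescence change fitted with a 4-parameter Hill model.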
On the technique in general: In qHTS, concentration-response curves come from the screen itself.

Test [2] relates to Zika virus NS2B-NS3 protease (linked construct). As to the kind of experiment: Primary screen NINDS Rhodamine qHTS for Zika virus inhibitors (AID 1347160). Note: nearly all actives have a fitted effect of over 55% in size. The conditions noted are these: purified NS2B-NS3 protease, Rhodamine110 substrate fluorescence; series mostly up to 57.1 µM. The method in brief:
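Single-chain NS2B-NS3 protease, 25 nM, pH 8.0; compounds preincubated 15 min. Activity: Rhodamine110 release from 1.5 microM substrate over 15 min, room temperature, data fitted to 4-parameter Hill.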

Results on 40 molecules are retold here after PubChem BioAssay (NCATS).

The structures appear in SMILES notation. Records with an inconclusive call do not appear. Calls of active or inactive are those of the source. Calls come from the whole dose curve; as a rule, active = well fitted inhibition curve with a large enough effect; inconclusive = small, poorly fitted or top-dose-only effect; inactive = no such curve, though single readings can be large or run the other way. Where a SMILES comes first, the peptide text is derived from it. [ ]: non-standard residue; d: D form. PhLac = O=C(O)[CH](O)Cc1ccccc1; NMeV = CN[CH](C(=O)O)C(C)C
% is set by controls: 0 for no effect and ±100 for the full control effect; potency is the fitted concentration of half-maximal effect.

For `CC12CCC3c4ccc(O)cc4CCC3C1CCC2OC1OC(C(=O)O)C(O)C(O)C1O` (stereo not given), the Potency result in test [1] and in test [2] was “inactive” in each case.

As to `Cc1cc(O)cc(Oc2cc(C)c(C(=O)O)c(O)c2)c1`, the values for the Potency in test [1] and in test [2] were 14.1 µM (active) and 17.8 µM (active), respectively.

For `COC(=O)C1(Cc2ccc(O)cc2)OC(=O)C(OC)=C1c1ccc(O)cc1` (stereo not given), the Potency result in test [1] and in test [2] was “inactive” throughout.

`COc1cc(C/C(=C/NC(C)=O)N(CC(=O)Cc2ccccc2)C(C)=O)cc2c1OCO2`: the Potency result in test [1] and in test [2] was “inactive” in each case.

Turning to `O=C(c1ccc(C#Cc2cccc(F)c2)cn1)N1CC2CC2C1` (stereo not given), the Potency result in test [1] and in test [2] was “inactive” throughout.

Consider `O=C(O[C@H]1[C@@H]2C=CO[C@@H](O[C@@H]3O[C@H](CO)[C@@H](O)[C@H](O)[C@H]3O)[C@@H]2[C@@]2(CO)O[C@@H]12)c1ccc(O)cc1`, for which the Potency result in test [1] and in test [2] was “inactive” in each case.

Consider `C=C1CCC(OC(C)=O)C2(C)CC3(O)OC(=O)C(C)=C3CC12` (stereo not given), for which the Potency entry in test [1] and in test [2] was “inactive” throughout.

Regarding `CCOC(=O)c1ccnc(CNCC(=O)N(CC)CCN(C)C)c1`, the Potency entry in test [1] and in test [2] was “inactive” throughout.

For the molecule `CCCCNC(=O)[C@@H]1Cc2ccccc2N1C(=O)[C@@H](N)CC`, the Potency entry in test [1] and in test [2] was “inactive” each time.

On to `COC(=O)C1=CO[C@@H](O[C@@H]2O[C@H](CO[C@@H]3O[C@H](COC(=O)/C=C/c4ccc(O)cc4)[C@@H](O)[C@H](O)[C@H]3O)[C@@H](O)[C@H](O)[C@H]2O)[C@@H]2C(CO)=CC[C@H]12`, for which the Potency entry in test [1] and in test [2] was “inactive” each time.

For `Cn1c(=O)cc(N2CCCC(N)C2)n(Cc2ccccc2C#N)c1=O` (stereo not given), the Potency result in test [1] and in test [2] was “inactive” throughout.

With `CCOC(=O)c1ccc(N(C)c2csc(-c3ccccc3)n2)cc1`, the Potency entry in test [1] and in test [2] was “inactive” in each case.

For the molecule `COc1cc(/C=C/C(=O)OC2CC(OC(C)=O)C(OC(C)=O)C3C2CCC2C(=O)OC(c4ccoc4)CC23C)ccc1O[C@@H]1O[C@H](CO)[C@@H](O)[C@H](O)[C@H]1O` (stereo not given in full), the Potency result in test [1] and in test [2] was “inactive” in each case.

On to `CC(=O)N1CCN(NC(=O)c2ccc(F)cc2)CC1`, for which the Potency entry in test [1] and in test [2] was “inactive” in each case.

On to `CCOC(=O)[C@H]1O[C@@H]1C(=O)N[C@@H](CC(C)C)C(=O)NCCC(C)C`, for which the Potency entry in test [1] and in test [2] was “inactive” in each case.

For the molecule `C[C@@H]1C[C@H]2[C@@H]3CCC4=CC(=O)C=C[C@]4(C)[C@@]3(F)[C@@H](O)C[C@]2(C)[C@@]1(O)C(=O)COP(=O)(O)O`, the Potency result in test [1] and in test [2] was “inactive” in each case.

Consider `CCOC(=O)Nc1nc2ccccc2[nH]1`, for which the Potency entry in test [1] and in test [2] was “inactive” in each case.

With `COCCCNCC1COc2ccccc2O1` (stereo not given), the Potency result in test [1] and in test [2] was “inactive” throughout.

Turning to `CC(=O)c1c(C)cc(O[C@@H]2O[C@H](CO)[C@@H](O)[C@H](O)[C@H]2O)cc1O`, the Potency result in test [1] and in test [2] was “inactive” throughout.

Regarding `COc1cc(C2Oc3c(OC)cc(/C=C/C(=O)OC[C@H]4O[C@@H](OC(C)(C)C(=O)O)[C@H](O)[C@@H](O)[C@@H]4O)cc3C2CO)ccc1O` (stereo not given in full), the Potency result in test [1] and in test [2] was “inactive” throughout.

On to `c1nc(NC2CCCCCC2)c2cc(CNC[C@H]3CCCO3)sc2n1`, for which the Potency entry in test [1] and in test [2] was “inactive” throughout.

Turning to `CC1(C)CC2C(O)C3=C(CC(C)(O)C2C1)C(=O)OC3O` (stereo not given), the Potency result in test [1] and in test [2] was “inactive” throughout.

Regarding `COC(=O)[C@H](CC1C=NC=N1)NCC12CC3CC(CC(C3)C1)C2` (stereo not given in full), the Potency result in test [1] and in test [2] was “inactive” each time.

Regarding `Clc1ccc2c(c1)C1=NCCN1c1c(-c3noc(C4CC4)n3)ncn1-2`, the Potency result in test [1] and in test [2] was “inactive” throughout.

For `CNC(=O)[C@H]1O[C@@H](n2cnc3c(NCc4ccc(N)c(I)c4)ncnc32)[C@H](O)[C@@H]1O`, the activity change, negative = inhibition in test [1] was 10.8% [at 19.1 µM] (inactive). Also, the outcome in test [2] is “inactive [at 10.7 µM]”.

Consider `CC1=CC(=O)CC(C)(C)C1(O)CCC(C)O` (stereo not given), for which the Potency entry in test [1] and in test [2] was “inactive” each time.

As for `COc1c2c(c(C)c3c1C(=O)OC3)OC1(C)CC(O)C3(O)C(C)(C)OC(=O)CCC3(C)C1C2` (stereo not given), the Potency result in test [1] and in test [2] was “inactive” throughout.

As to `O=C(/C=C/c1ccccc1)OCC1=CC[C@@H]2C(C(=O)O)=CO[C@@H](O[C@@H]3O[C@H](CO)[C@@H](O)[C@H](O)[C@H]3O)[C@H]12`, the Potency entry in test [1] and in test [2] was “inactive” each time.

For `C/C=C(\C)C(=O)OC[C@H]1O[C@H](O[C@H]2O[C@H](CO)[C@@H](OC(=O)/C(C)=C/C)[C@H](O)[C@H]2O[C@@H]2O[C@H](CO)[C@@H](O)[C@H](O)[C@H]2O)[C@H](O[C@@H]2O[C@H](CO)[C@@H](O)[C@H](O)[C@H]2O)[C@@H](O)[C@@H]1O`, the Potency entry in test [1] and in test [2] was “inactive” throughout.

For `Cc1nnc(C(C)C)n1C1CC2CCC(C1)N2CCC(NC(=O)C1CCC(F)(F)CC1)c1ccccc1` (stereo not given), the Potency entry in test [1] and in test [2] was “inactive” each time.

For the molecule `O=C1N(CC2CCCCN2)CCN1c1ccccc1` (stereo not given), the Potency entry in test [1] and in test [2] was “inactive” throughout.

For `COc1ccc2c3c1O[C@H]1C[C@@H](O)C=C[C@@]31CCN(C)C2`, the Potency entry in test [1] and in test [2] was “inactive” in each case.

With `CC(C)C(C(=O)N1CCCC1C(=O)O)N(C)C(=O)C(O)Cc1ccccc1` (stereo not given) (H-[PhLac]-[NMeV]-Pro-OH; configuration not given here), the Potency result in test [1] and in test [2] was “inactive” each time.

For `CCOC(=O)c1c(C)nn(-c2cccc([N+](=O)[O-])c2)c1C`, the Potency result in test [1] and in test [2] was “inactive” each time.

On to `O=C1C[C@@H](c2ccc(O)cc2)Oc2cc(O)ccc21`, for which the Potency entry in test [1] and in test [2] was “inactive” in each case.

On to `COC(=O)C1=COC(O[C@@H]2O[C@H](CO)[C@@H](O)[C@H](O)[C@H]2O)/C(=C\COC(=O)c2ccc(OC3OC(CO)C(O)C(O)C3O)c(OC)c2)C1CC(=O)OCCc1ccc(O)cc1` (stereo not given in full), for which the Potency result in test [1] and in test [2] was “inactive” in each case.

As for `C[C@H](NCc1ccc(OCc2ccccc2F)cc1)C(N)=O`, the Potency result in test [1] and in test [2] was “inactive” each time.

On to `COC1CC(=O)CCC(C)OC(=O)CC1O` (stereo not given), for which the Potency result in test [1] and in test [2] was “inactive” each time.

`CC1(C)O[C@]23C[C@H]1C[C@H](OC(=O)c1ccoc1)[C@]2(C)[C@@H](OC(=O)c1ccoc1)CCC3(C)O` (stereo not given in full): the Potency result in test [1] and in test [2] was “inactive” each time.

With `CC(=O)O[C@@H]1C[C@@]23C[C@@]24CC[C@H](OC2OC[C@@H](O)[C@H](O)[C@H]2O)C(C)(C)[C@@H]4CC[C@H]3[C@]2(C)CC3OC4(C[C@@H](C)C3[C@@]12C)OCC1(C)OC14` (stereo not given in full), the Potency entry in test [1] and in test [2] was “inactive” each time.
